This note sets out measurements from PubChem BioAssay AID431 (Sanford-Burnham Center for Chemical Genomics, 2006).

Screen size: about 63,000 compounds; about 1,100 (1.7%) were called active. For the sample, actives were picked, then their nearest neighbours and some compounds at random. Entries with a potency or affinity are not part of this list. Unmarked numbers belong to inactive results.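 The calls were made as follows: active = compounds whose percent cytotoxicity in the single-dose primary screen, scaled between solvent and toxic-drug controls, exceeds 50; inactive = the rest.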

The nature of this test: cytotoxicity in KRAS-transformed pancreatic duct cells, primary screen, cell-based, fluorescence, HTS (AID 431).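 Also: 0% = DMSO solvent wells and 100% = doxorubicin-treated wells.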 The settings on record: HPDE-C7K KRASV12 cells, Alamar Blue viability, 48 h; at 10 µM; hits give high values.
Regarding `COc1cccc(-c2nnc(NC(=O)c3cccc(F)c3)o2)c1`, the cytotoxicity was 44.6%. As for `CCOC(=O)CSC1=C(C#N)C(c2ccc(F)cc2)C(C(C)=O)=C(C)N1` (configuration not stated), the cytotoxicity was -0.1%. Under `Cc1cc(C)c(S(=O)(=O)N2CCN(CCO)CC2)c(C)c1` stands -4.9%; under `O=C(O)C1CCN(c2nc(-c3ccccc3)nc3c2oc2ccccc23)CC1`, 27.2%; under `Cc1ccc2c(c1)nnn2C1CCN(CC(=O)Nc2ccc3c(c2)OCCO3)CC1`, -7.5%.

As to `O=C(Nc1ccc(-c2nc3ccccc3o2)cc1)c1ccc2c(c1)OCO2`, the cytotoxicity is 2%. For the molecule `CCOC(=O)N1CCN(Cc2nc3c(c(=O)[nH]c(=O)n3C)n2CCCc2ccccc2)CC1`, the cytotoxicity was -0.5%.

As to `OC[C@H]1O[C@@H](n2cnc3c(Nc4ccccc4)ncnc32)[C@H](O)[C@@H]1O`, the cytotoxicity was 62.3% (active). Under `O=C(NCCN1CCN(c2ccccc2F)CC1)C1c2ccccc2C(=O)N2CCc3ccccc3C12` (configuration not stated) stands -3.5%; under `CCN1CCN(CC(=O)n2c3c(c4ccccc42)CC(C)CC3)CC1` (configuration not stated), 16.2%. Next, `Clc1ccc(-c2nc(NCCN3CCOCC3)c3ccccc3n2)cc1`: 40.9%; `CC(NC(=O)NCC1CCCO1)(C(F)(F)F)C(F)(F)F` (configuration not stated): -11.1%; `Cc1nnc2sc(-c3cccc(NC(=O)c4cccnc4)c3)nn12`: -1%. In the case of `Cc1noc(C)c1COC(=O)c1ccc2c(c1)OCCO2`, the cytotoxicity was 4.7%. On to `Cc1ccc2c(c1)N(C(C)C(=O)NCCc1ccccc1)C(=O)CO2` (configuration not stated), for which the cytotoxicity was -4.9%.

`O=S(=O)(Nc1ccc(-c2nc3ccccc3o2)cc1)c1ccccc1`: the cytotoxicity is 52% (active). Under `COc1ccccc1-n1nnnc1SCc1ccccc1` stands -10.6%; under `Clc1ccc(COn2nnc3ccccc32)c(Cl)c1`, 0.9%. Next, `Cc1c(-c2nc(N)nc(Nc3ccccc3)n2)oc2ccccc12`: 68.7% (active); `CC(=O)c1ccc(NC(=O)c2noc3c2CCCCC3)cc1`: 16.4%. As for `COc1ccc(N=C2SC(C(=O)Nc3ccc4c(c3)OCO4)CC(=O)N2C)cc1` (configuration not stated), the cytotoxicity is -25%. In the case of `COc1cccc(N(CC(=O)NC(C)(C)C)C(=O)C2CSC(=O)C2)c1` (configuration not stated), the cytotoxicity was -24.1%.

For `COc1ccc(C(=O)Oc2ccc3c(c2)OCO3)cc1OC`, the cytotoxicity was -16.2%. Under `N#Cc1nc(-c2cccs2)oc1NCCc1ccccc1` stands 50.3% (active); under `COC(=O)/C(=C1/Oc2cc3c(cc2S1)OCO3)C(F)(F)F`, -15.1%; under `O=S(=O)(c1ccc(F)cc1)N1CCC(N2CCN(c3ccccc3)CC2)CC1`, 16.8%. Under `CC(=O)Nc1nonc1NC(C)=O` stands -9.1%.
